According to paper PMC5540273 (PLoS ONE, 2017):
Several values for one entry are separate records, joined by “and”; a condition that tells them apart may be missing. Equal values may be shown once. Read-outs that look alike come from different tables or passages of the source.

What was measured:
SGK = details: concentration: 1 μM, replicates: in singlicate, n = 1
SIK2 = details: concentration: 1 μM, replicates: in singlicate, n = 1
SIK = details: concentration: 1 μM, replicates: in singlicate, n = 1
SLK = details: concentration: 1 μM, replicates: in singlicate, n = 1
SNARK = test system: T1, SNARK; details: concentration: 1 μM, replicates: in singlicate, n = 1
T1 construct: gene NUAK2

SNRK = details: concentration: 1 μM, replicates: in singlicate, n = 1
SRC = details: concentration: 1 μM, replicates: in singlicate, n = 1
SRMS = details: concentration: 1 μM, replicates: in singlicate; n = 1
SRPK1 = details: concentration: 1 μM, replicates: in singlicate, n = 1
SRPK2 = details: concentration: 1 μM, replicates: in singlicate, n = 1
SRPK3 = details: concentration: 1 μM, replicates: in singlicate, n = 1
STK16 = details: concentration: 1 μM, replicates: in singlicate, n = 1
STK33 = details: concentration: 1 μM, replicates: in singlicate, n = 1
STK35 = details: concentration: 1 μM, replicates: in singlicate; n = 1
STK36 = details: concentration: 1 μM, replicates: in singlicate; n = 1
STK39 = details: concentration: 1 μM, replicates: in singlicate, n = 1
SYK = details: concentration: 1 μM, replicates: in singlicate, n = 1
SgK110 = details: concentration: 1 μM, replicates: in singlicate; n = 1
TAK1 = test system: T2, TAK1; details: concentration: 1 μM, replicates: in singlicate, n = 1
T2 construct: gene MAP3K7

TAOK1 = details: concentration: 1 μM, replicates: in singlicate, n = 1
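Further: KINOMEscan kinase panel screen.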

O=C(NCCNc1ccnc(Nc2ccc(F)cc2)n1)Nc1ccccc1F [GSK1379880]
%Inh (SGK): 0% | %Inh (SIK2): 0% | %Inh (SIK): 0% | %Inh (SLK): 11% | %Inh (SNARK): 0% | %Inh (SNRK): 0% | %Inh (SRC): 6% | %Inh (SRMS): 0% | %Inh (SRPK1): 5% | %Inh (SRPK2): 0% | %Inh (SRPK3): 2% | %Inh (STK16): 4% | %Inh (STK33): 0% | %Inh (STK35): 0% | %Inh (STK36): 48% | %Inh (STK39): 3% | %Inh (SYK): 26% | %Inh (SgK110): 55% | %Inh (TAK1): 0% | %Inh (TAOK1): 0%

CNc1ncnc2[nH]ncc12 [SKF-18355]
%Inh (SGK): 6% | %Inh (SIK2): 0% | %Inh (SIK): 0% | %Inh (SLK): 10% | %Inh (SNARK): 0% | %Inh (SNRK): 0% | %Inh (SRC): 17% | %Inh (SRMS): 22% | %Inh (SRPK1): 0% | %Inh (SRPK2): 0% | %Inh (SRPK3): 10% | %Inh (STK16): 0% | %Inh (STK33): 0% | %Inh (STK35): 0% | %Inh (STK36): 0% | %Inh (STK39): 9% | %Inh (SYK): 22% | %Inh (SgK110): 0% | %Inh (TAK1): 0% | %Inh (TAOK1): 0%

Cc1c(Cn2c(C)nn3c(=O)cc(N4CCOC(C)C4)nc23)cccc1C(F)(F)F (stereo not drawn) [GSK2344444]
%Inh (SGK): 9% | %Inh (SIK2): 0% | %Inh (SIK): 0% | %Inh (SLK): 7% | %Inh (SNARK): 0% | %Inh (SNRK): 0% | %Inh (SRC): 0% | %Inh (SRMS): 0% | %Inh (SRPK1): 32% | %Inh (SRPK2): 0% | %Inh (SRPK3): 0% | %Inh (STK16): 0% | %Inh (STK33): 0% | %Inh (STK35): 0% | %Inh (STK36): 0% | %Inh (STK39): 6% | %Inh (SYK): 12% | %Inh (SgK110): 0% | %Inh (TAK1): 0% | %Inh (TAOK1): 0%

C[C@@H](Oc1cc(-n2cnc3ccc(NC(=O)NC(C)(C)C)cc32)sc1C(N)=O)c1ccccc1Cl [GSK346294]
%Inh (SGK): 0% | %Inh (SIK2): 0% | %Inh (SIK): 0% | %Inh (SLK): 59% | %Inh (SNARK): 21% | %Inh (SNRK): 0% | %Inh (SRC): 0% | %Inh (SRMS): 0% | %Inh (SRPK1): 20% | %Inh (SRPK2): 12% | %Inh (SRPK3): 0% | %Inh (STK16): 22% | %Inh (STK33): 0% | %Inh (STK35): 0% | %Inh (STK36): 0% | %Inh (STK39): 0% | %Inh (SYK): 34% | %Inh (SgK110): 0% | %Inh (TAK1): 0% | %Inh (TAOK1): 0%

CN1c2ccc(CNc3ccc(F)cc3)cc2-c2c(cnn2C)S1(=O)=O
%Inh (SGK): 0% | %Inh (SIK2): 0% | %Inh (SIK): 0% | %Inh (SLK): 0% | %Inh (SNARK): 0% | %Inh (SNRK): 0% | %Inh (SRC): 0% | %Inh (SRMS): 0% | %Inh (SRPK1): 0% | %Inh (SRPK2): 21% | %Inh (SRPK3): 0% | %Inh (STK16): 0% | %Inh (STK33): 0% | %Inh (STK35): 0% | %Inh (STK36): 0% | %Inh (STK39): 0% | %Inh (SYK): 27% | %Inh (SgK110): 0% | %Inh (TAK1): 0% | %Inh (TAOK1): 0%

O=C(NCCCN1CCOCC1)c1cccc(Nc2nccc(Nc3ccc(Oc4ccccc4)cc3)n2)c1 [GW663929]
%Inh (SGK): 1% | %Inh (SIK2): 12% | %Inh (SIK): 68% | %Inh (SLK): 8% | %Inh (SNARK): 22% | %Inh (SNRK): 0% | %Inh (SRC): 81% | %Inh (SRMS): 97.5% | %Inh (SRPK1): 25% | %Inh (SRPK2): 19% | %Inh (SRPK3): 0% | %Inh (STK16): 64% | %Inh (STK33): 10% | %Inh (STK35): 34% | %Inh (STK36): 33% | %Inh (STK39): 23% | %Inh (SYK): 0% | %Inh (SgK110): 0% | %Inh (TAK1): 19% | %Inh (TAOK1): 0%

NCCNS(=O)(=O)c1ccc(-c2ccnc3[nH]ccc23)cc1 [GSK977617]
%Inh (SGK; 1 µM): 45% and 33% | %Inh (SIK2; 1 µM): 12% and 0% | %Inh (SIK; 1 µM): 21% and 0% | %Inh (SLK; 1 µM): 89% and 75% | %Inh (SNARK; 1 µM): 89% and 82% | %Inh (SNRK; 1 µM): 16% and 0% | %Inh (SRC; 1 µM): 11% and 0% | %Inh (SRMS): 0% | %Inh (SRPK1; 1 µM): 87% and 65% | %Inh (SRPK2; 1 µM): 6% and 0% | %Inh (SRPK3; 1 µM): 67% and 37% | %Inh (STK16; 1 µM): 80% and 68% | %Inh (STK33; 1 µM): 85% and 71% | %Inh (STK35): 0% | %Inh (STK36): 0% | %Inh (STK39; 1 µM): 0% and 13% | %Inh (SYK; 1 µM): 32% and 15% | %Inh (SgK110): 0% | %Inh (TAK1; 1 µM): 75% and 65% | %Inh (TAOK1; 1 µM): 54% and 40%

O=c1cc(N2CCOCC2)nc2n(Cc3cccc4ccccc34)ccn12 [GSK2333389]
%Inh (SGK): 0% | %Inh (SIK2): 0% | %Inh (SIK): 0% | %Inh (SLK): 0% | %Inh (SNARK): 0% | %Inh (SNRK): 0% | %Inh (SRC): 0% | %Inh (SRMS): 0% | %Inh (SRPK1): 29% | %Inh (SRPK2): 0% | %Inh (SRPK3): 0% | %Inh (STK16): 0% | %Inh (STK33): 0% | %Inh (STK35): 2% | %Inh (STK36): 0% | %Inh (STK39): 0% | %Inh (SYK): 2% | %Inh (SgK110): 0% | %Inh (TAK1): 0% | %Inh (TAOK1): 0%

COc1cc2c(cc1OCCN1CCN(C)CC1)ncc1c3ccc(C#N)cc3[nH]c21
%Inh (SGK): 78% | %Inh (SIK2): 88% | %Inh (SIK): 17% | %Inh (SLK): 34% | %Inh (SNARK): 97.1% | %Inh (SNRK): 27% | %Inh (SRC): 0% | %Inh (SRMS): 0% | %Inh (SRPK1): 7% | %Inh (SRPK2): 0% | %Inh (SRPK3): 0% | %Inh (STK16): 10% | %Inh (STK33): 25% | %Inh (STK35): 0% | %Inh (STK36): 0% | %Inh (STK39): 11% | %Inh (SYK): 8% | %Inh (SgK110): 0% | %Inh (TAK1): 90.6% | %Inh (TAOK1): 0%
